The text below walks through data of PubChem BioAssay (NCI).

About 83,000 compounds went through this panel and 20% of them were active in at least one assay; those are over-represented in the sample as a whole.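 Treatment: one concentration, 48 hours, 96-well format. Scoring: percent growth, with anything below 10 considered active.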 Unmarked numbers belong to inactive results. Activity calls are given as the source filed them.

Holding throughout (assay): NCI-60 one-dose screen, 48 h (100 = growth as untreated, 0 = no growth, -100 = all killed)
For one experiment, the system named is NCI-H23 lung. Conditions: 10 µM.
A further experiment concerns NCI-H226 lung. As to conditions: 10 µM.
In a further experiment the test system is NCI-H322M lung. As to conditions: 10 µM.
A further experiment relates to HOP-62 NSCLC. As to conditions: 10 µM.
The test system of a further experiment is NCI-H460 lung. As to conditions: 10 µM.
A further experiment deals with HOP-92 NSCLC. Conditions: 10 µM.
A further experiment concerns NCI-H522 lung. As to conditions: 10 µM.
A further experiment concerns 786-0 renal. As to conditions: 10 µM.
Another experiment has as its system COLO 205 colon. As to conditions: 10 µM.
The subject of the next experiment is DU-145 prostate. As to conditions: 10 µM.
The test system of the next experiment is K-562 leukemia. As to conditions: 10 µM.
A further experiment has as its system MALME-3M melanoma. Conditions: 10 µM.
The next experiment relates to MDA-MB-231 breast. Conditions: 10 µM.
The subject of another experiment is RXF 393 renal. Conditions: 10 µM.
The subject of a further experiment is SF-268 CNS. Conditions: 10 µM.
The subject of the next experiment is SF-295 CNS. Conditions: 10 µM.
A further experiment relates to SF-539 CNS. As to conditions: 10 µM.
The test system of another experiment is M14 melanoma. Conditions: 10 µM unless noted.
The test system of another experiment is A549/ATCC NSCLC. Conditions: 10 µM.
The test system of the next experiment is UACC-257 melanoma. As to conditions: 10 µM.

Turning to `O=Nc1ccc(Nc2ccccc2)cc1`, the growth with NCI-H23 lung is 89%; in the experiment with NCI-H226 lung, 92.8%; with NCI-H322M lung, 98.5%; in the experiment with HOP-62 NSCLC, 111%; with NCI-H460 lung it was 97.8%; in the experiment on HOP-92 NSCLC, 26%. Also, the growth with NCI-H522 lung was 66.8%; in the experiment on 786-0 renal, 80%; in the experiment with COLO 205 colon, 105%; in the experiment on DU-145 prostate, 94.9%; in the experiment on K-562 leukemia, 13.4%; in the experiment with MALME-3M melanoma, 104%. Besides, the growth with MDA-MB-231 breast is 62.5%; with RXF 393 renal, 86.5%; with SF-268 CNS it was 86%; in the experiment with SF-295 CNS, 101%; with SF-539 CNS it was 67.7%; in the experiment with M14 melanoma it was 89.7%.
On to `O=C1c2ccccc2CCC1(Br)Br`, for which the growth was 28.9% in the experiment with NCI-H23 lung; 27.1% with NCI-H226 lung; 100% in the experiment on NCI-H322M lung; 96.5% in the experiment on HOP-62 NSCLC; 95% in the experiment on NCI-H460 lung; -70.8% (active) in the experiment on NCI-H522 lung. Besides, the growth was 96% in the experiment with A549/ATCC NSCLC; 14.8% in the experiment with 786-0 renal; -68.2% (active) in the experiment on COLO 205 colon; 21.8% with DU-145 prostate; -13.5% (active) in the experiment with K-562 leukemia; -45.8% (active) in the experiment with MALME-3M melanoma. Moreover, the growth in the experiment with MDA-MB-231 breast is -1.14% (active); in the experiment with SF-268 CNS it was 59.3%; with SF-295 CNS it was 105%; in the experiment with SF-539 CNS, 16.9%; in the experiment on UACC-257 melanoma it was 63%; in the experiment with M14 melanoma, 5.66% (active).
As to `O=c1[nH]cc(/C=N\Nc2ccccc2)c(=O)[nH]1`, the growth in the experiment on NCI-H23 lung was 89.9%; in the experiment with NCI-H226 lung it was 87.7%; in the experiment on NCI-H322M lung it was 58.1%; with HOP-62 NSCLC, 62.7%; in the experiment with NCI-H460 lung, 47.6%; with HOP-92 NSCLC, 96.7%. In addition, the growth was 19.7% in the experiment on NCI-H522 lung; 29.4% in the experiment with A549/ATCC NSCLC; 79.6% with 786-0 renal; 67.9% with COLO 205 colon; 74.2% in the experiment on DU-145 prostate; 8.14% (active) in the experiment with K-562 leukemia. The growth in the experiment on MALME-3M melanoma is 84.4%; in the experiment on MDA-MB-231 breast, 63.9%; with RXF 393 renal it was 111%; in the experiment with SF-268 CNS, 58.5%; with SF-295 CNS it was 45.5%; with UACC-257 melanoma, 78.4%. The growth in the experiment with M14 melanoma is 50.8%.
As to `COc1ccc2c(c1)[nH]c1c(/C=C/c3ccccc3)nccc12`, the growth with NCI-H23 lung was 60.8%; with NCI-H226 lung it was 73%; with NCI-H322M lung, 70.5%; in the experiment on HOP-62 NSCLC it was 71.8%; in the experiment on NCI-H460 lung, 56.2%; in the experiment on NCI-H522 lung, 40.3%. The growth was 87.3% with A549/ATCC NSCLC; 62.9% with 786-0 renal; 14.4% in the experiment on COLO 205 colon; 103% with DU-145 prostate; 36.1% in the experiment with K-562 leukemia; 69.2% in the experiment with MALME-3M melanoma. For the same compound, the growth was 73.7% in the experiment on MDA-MB-231 breast; 69.5% in the experiment on RXF 393 renal; 85.5% in the experiment with SF-268 CNS; 59.2% with SF-295 CNS; 52.1% with SF-539 CNS; 71.8% in the experiment on UACC-257 melanoma. Further, the growth in the experiment on M14 melanoma is 71.4%.
Turning to `COc1cc(N)ccc1Nc1c2ccccc2nc2ccccc12`, the growth is 91.8% in the experiment on NCI-H23 lung; 73.3% in the experiment on NCI-H226 lung; 83.6% in the experiment on NCI-H322M lung; 83.6% in the experiment with HOP-62 NSCLC; 4.72% (active) in the experiment with NCI-H460 lung; 40.8% in the experiment with A549/ATCC NSCLC. In addition, the growth in the experiment on 786-0 renal is 69.4%; in the experiment with COLO 205 colon, 12.4%; in the experiment with DU-145 prostate, 39.7%; in the experiment with K-562 leukemia it was 1.11% (active); with MALME-3M melanoma, 95.7%; in the experiment with MDA-MB-231 breast it was 56.4%. In addition, the growth with RXF 393 renal is 95.1%; with SF-268 CNS it was 10.4%; in the experiment on SF-295 CNS, 91.5%; in the experiment with M14 melanoma it was 94.1%.
Regarding `Cc1c(-c2ccccc2)[nH]c2ccccc12`, the growth with NCI-H23 lung is 103%; in the experiment on NCI-H226 lung, 95.3%; with NCI-H322M lung, 108%; with HOP-62 NSCLC, 104%; in the experiment on NCI-H460 lung, 104%; in the experiment with HOP-92 NSCLC, 71.8%. Moreover, the growth in the experiment with NCI-H522 lung is 86.1%; with A549/ATCC NSCLC, 102%; in the experiment on COLO 205 colon, 115%; in the experiment on DU-145 prostate it was 107%; with K-562 leukemia, 110%; with MALME-3M melanoma it was 106%. Moreover, the growth in the experiment on MDA-MB-231 breast is 95.1%; in the experiment on RXF 393 renal, 109%; in the experiment with SF-268 CNS it was 104%; in the experiment with SF-295 CNS it was 106%; with SF-539 CNS, 99.3%; with UACC-257 melanoma, 112%. Moreover, the growth in the experiment on M14 melanoma is 143%.
On to `O=C1C=CC(=O)N1c1ccc(N2C(=O)C=CC2=O)cc1`, for which the growth with NCI-H23 lung was 91.3%; in the experiment on NCI-H226 lung, 84.8%; with NCI-H322M lung, 92.4%; in the experiment on HOP-62 NSCLC, 86.8%; with NCI-H460 lung, 103%; in the experiment on HOP-92 NSCLC it was 123%. Further, the growth in the experiment with NCI-H522 lung was -11.5% (active); in the experiment with A549/ATCC NSCLC it was 101%; in the experiment on 786-0 renal it was 103%; with COLO 205 colon, 95.2%; in the experiment with DU-145 prostate it was 122%; in the experiment on K-562 leukemia, -6.5% (active). Further, the growth is 85.7% in the experiment with MALME-3M melanoma; 115% in the experiment on MDA-MB-231 breast; 112% with SF-268 CNS; 109% with SF-295 CNS; 87% with SF-539 CNS; 113% with UACC-257 melanoma. In the experiment on M14 melanoma, the growth is 98.3%.
For `CCC(=O)Oc1ccc(/C=N/NC(N)=S)nc1`, the growth was 26.7% in the experiment on NCI-H23 lung; 79.1% with NCI-H226 lung; 46% with NCI-H322M lung; 36.4% in the experiment with HOP-62 NSCLC; 52% with NCI-H460 lung; 68.5% in the experiment with HOP-92 NSCLC. Besides, the growth with NCI-H522 lung was 39.4%; with A549/ATCC NSCLC, 98.8%; with 786-0 renal, 23.6%; in the experiment with COLO 205 colon it was 79.5%; in the experiment on DU-145 prostate, 28.4%; in the experiment on K-562 leukemia, 47.3%. Further, the growth in the experiment on MALME-3M melanoma was 59%; in the experiment with MDA-MB-231 breast, 63.4%; in the experiment on RXF 393 renal it was 60.5%; in the experiment on SF-268 CNS it was 25.4%; with SF-295 CNS it was 97.4%; in the experiment with UACC-257 melanoma, 68.1%. The growth in the experiment with M14 melanoma is 9.1% (active).
Turning to `O=[N+]([O-])c1cc(S(=O)(=O)Nc2ccccc2)ccc1Cl`, the growth with NCI-H23 lung was 97%; in the experiment on NCI-H226 lung, 99%; in the experiment with NCI-H322M lung, 90.9%; in the experiment on HOP-62 NSCLC it was 104%; with NCI-H460 lung, 108%; in the experiment on HOP-92 NSCLC, 90%. Besides, the growth in the experiment on NCI-H522 lung is 73.8%; in the experiment on A549/ATCC NSCLC, 91.6%; in the experiment on 786-0 renal, 100%; with COLO 205 colon, 119%; in the experiment with K-562 leukemia it was 83.9%; in the experiment with MALME-3M melanoma it was 105%. Besides, the growth with MDA-MB-231 breast was 110%; in the experiment on RXF 393 renal it was 114%; in the experiment on SF-268 CNS it was 99.6%; in the experiment with SF-295 CNS it was 97.2%; with SF-539 CNS, 102%; in the experiment on UACC-257 melanoma it was 88%. Also, the growth in the experiment with M14 melanoma was 88.7%.
